# PLC-beta3 inh = human PLC-beta3 inhibitors, primary screen, biochemical, fluorescence; 1-phosphatidylinositol 4,5-bisphosphate phosphodiesterase beta-3 (Homo sapiens), Q01970; Purified PLC-beta3, fluorogenic substrate; inhibition, % at 12.2 µM; 370,000 tested, 0.18% active; in the data active = inhibition above about 11%;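 also: 0% = median of compound wells on plate and 100% = full blocker control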
# PLC-gamma1 inh = PLC-gamma1 enzyme inhibitors, primary screen, biochemical, fluorescence, purified enzyme | 1-phosphatidylinositol 4,5-bisphosphate phosphodiesterase gamma-1 (Homo sapiens), P19174 | AID 720700, 2013 | fluorogenic substrate | 370,000 tested, 0.84% active | inhibition, % at 12.2 µM
# Target sequence (P19174 whole entry, looked up): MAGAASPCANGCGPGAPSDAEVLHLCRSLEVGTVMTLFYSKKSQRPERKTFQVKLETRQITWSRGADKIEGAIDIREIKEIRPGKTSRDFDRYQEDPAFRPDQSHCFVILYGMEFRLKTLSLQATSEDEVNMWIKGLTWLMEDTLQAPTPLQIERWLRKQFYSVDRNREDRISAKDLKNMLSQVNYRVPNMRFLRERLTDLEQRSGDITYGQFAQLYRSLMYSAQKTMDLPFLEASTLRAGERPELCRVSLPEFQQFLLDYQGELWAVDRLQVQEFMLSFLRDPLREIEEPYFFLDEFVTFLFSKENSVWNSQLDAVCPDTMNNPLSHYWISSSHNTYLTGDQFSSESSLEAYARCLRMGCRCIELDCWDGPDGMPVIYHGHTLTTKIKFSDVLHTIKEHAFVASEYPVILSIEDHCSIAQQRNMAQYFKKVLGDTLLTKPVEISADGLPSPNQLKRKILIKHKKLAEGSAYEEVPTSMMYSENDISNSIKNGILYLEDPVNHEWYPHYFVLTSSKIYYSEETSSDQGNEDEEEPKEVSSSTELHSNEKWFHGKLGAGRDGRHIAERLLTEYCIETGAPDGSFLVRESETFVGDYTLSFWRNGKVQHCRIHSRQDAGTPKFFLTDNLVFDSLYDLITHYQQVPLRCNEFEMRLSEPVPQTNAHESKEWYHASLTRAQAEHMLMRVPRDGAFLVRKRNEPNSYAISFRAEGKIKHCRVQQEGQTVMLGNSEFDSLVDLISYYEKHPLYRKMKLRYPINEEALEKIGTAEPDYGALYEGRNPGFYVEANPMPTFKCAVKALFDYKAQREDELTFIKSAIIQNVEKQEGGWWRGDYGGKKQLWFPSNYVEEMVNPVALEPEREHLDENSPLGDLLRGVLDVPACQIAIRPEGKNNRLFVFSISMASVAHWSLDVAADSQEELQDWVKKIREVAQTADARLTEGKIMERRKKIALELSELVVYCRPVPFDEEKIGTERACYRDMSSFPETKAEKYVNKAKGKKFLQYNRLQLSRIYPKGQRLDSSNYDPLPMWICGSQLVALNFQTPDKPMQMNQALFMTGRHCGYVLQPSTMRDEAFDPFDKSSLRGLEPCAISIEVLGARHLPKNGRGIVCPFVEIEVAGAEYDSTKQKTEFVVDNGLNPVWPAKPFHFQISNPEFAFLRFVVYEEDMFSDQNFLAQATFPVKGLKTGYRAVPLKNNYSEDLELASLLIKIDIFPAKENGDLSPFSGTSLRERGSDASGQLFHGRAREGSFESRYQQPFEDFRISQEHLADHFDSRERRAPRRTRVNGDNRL
# GC-B act = human GC-B receptor activators, primary screen, HEK293 GC-B cells, cGMP TR-FRET, EC30 CNP; Atrial natriuretic peptide receptor 2 (Homo sapiens), P20594; 0% at EC30 CNP, 100% saturating CNP; activation, % at 10 µM; 370,000 tested, 0.11% active; AID 1920062, 2024;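 active = activation at 10 µM reaching about 35% in either raw or pattern-adjusted values, limit read from the data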
# NPR1 activator = GC-A stimulated cGMP production enhancers – HEK293 GC-A cells, cGMP TR-FRET, EC30 ANP, primary screen; Atrial natriuretic peptide receptor 1 (Homo sapiens), P16066; 0% at EC30 ANP, 100% saturating ANP; activation, % at 10 µM; 370,000 tested, 0.14% active; AID 1671463, 2021; in the data active = activation above about 40%
# PLCgamma1 ctr = PLC-gamma1 enzyme inhibitors, counter-screen for PLC-beta3 inhibitor project, biochemical, fluorescence | shares compounds with PLC-gamma1 inh | inhibition, % at 12.3 µM | 3,300 tested, 3.1% active | purified PLC-gamma1, fluorogenic substrate | AID 743258, 2014
# PLCbeta3 conf = PLC-beta3 inhibitor confirmation, biochemical, fluorescence, purified enzyme; shares compounds with PLC-gamma1 inh; AID 743261, 2014; fluorogenic substrate fluorescence; 3,300 tested, 1% active; inhibition, % at 12.3 µM; in the data active = inhibition above about 11%
# Numbers without * were called inactive; x = not tested or not shown. In the library only some 1.2% were active in any assay of this set; here they are far more common. Rule as the data show it, unless noted: active = inhibition above about 9.5%; inactive = the rest.
SMILES,PLC-beta3 inh,PLC-gamma1 inh,GC-B act,NPR1 activator,PLCgamma1 ctr,PLCbeta3 conf
CCCCn1nnnc1C(c1ccccc1)N1CCN(CCN2CCOCC2)CC1 (stereo not drawn),4.6,0.4,-6.7,2.7,x,x
COC(=O)CCC(C)C1CCC2C3CCC4CC(O)CCC4(C)C3=CC(=O)C12C (stereo not drawn),11.1*,2.3,1.3,-3.0,-3.8,-2.9
NC(=O)NOCc1ncc(C(F)(F)F)cc1Cl,-2.1,0.2,11.0,9.7,x,x
CCCC1(CCC)NC(=O)N(CC(=O)Nc2ccc(Cl)c(S(=O)(=O)N3CCOCC3)c2)C1=O,4.1,10.7*,1.4,-0.6,2.8,0.1
O=C(Cc1ccccc1)Nc1ccc(N2CCOCC2)cc1N1CCOCC1,6.6,14.7*,-0.9,-4.5,-5.9,-3.9
NNC(=O)c1cc2cc3ccccc3nc2s1,-9.9,-3.8,-7.9,-1.1,x,x
CC(C)[C@@H](C)/C=C/[C@@H](C)[C@H]1CC[C@@H]2[C@]1(C)CCC1[C@]23C=C[C@]2(C[C@@H](O)CC[C@]12C)N(c1ccc(Br)cn1)O3 (stereo partly drawn),-5.9,9.9*,-1.2,7.1,-1.4,1.3
COc1ccc(C(=O)NC(=S)Nc2ccccc2N2CCOCC2)cc1Br,2.0,0.8,-1.5,9.7,x,x
CCOc1ccc(-c2csc3ncn(-c4ccc(OC)cc4)c(=O)c23)cc1,-4.5,10.5*,-0.4,-2.7,-16.2,-12.3
CCOC(=O)NC(=O)CSc1nc2ccccc2[nH]1,3.0,2.0,-0.7,4.1,x,x
CCOC(=O)c1c(C)[nH]c(C(=O)CSc2nnc(-c3ccncc3)n2CC)c1C,3.2,1.4,-2.6,-2.0,x,x
COc1ccc(C)cc1S(=O)(=O)Nc1ccccc1C,10.0,11.4*,-1.6,-1.8,-5.8,-4.2
COc1ccccc1C(CCNCc1ccc(N(C)C)cc1)c1ccc(OC(C)C)cc1 (stereo not drawn),-2.9,10.5*,-4.4,-23.6,1.4,4.7
COc1ccc(N2C(=O)C3C4C=CC(c5ccccc5)(C3C2=O)C2C(=O)N(c3ccc(OC)cc3)C(=O)C42)cc1 (stereo not drawn),0.1,-1.6,-1.4,3.1,x,x
CC(OC(=O)c1cccs1)C(=O)NC1CC1 (stereo not drawn),-3.1,0.6,-1.1,4.1,x,x
O=C(Nc1cccc2ccccc12)c1ccccc1,1.2,10.2*,-5.7,-0.9,-70.8,-1.7
Cc1noc(C(=O)Nc2cccnc2)c1Cl,4.5,11.7*,0.5,0.9,-6.2,-4.3
CCOC(=O)CC1C(=O)NCCN1C(=O)c1ccc(Cl)cc1Cl (stereo not drawn),2.0,16.6*,-0.1,-0.6,-1.9,0.6
CCSc1ccc([C@@H]2[C@H]3C(=O)N(C)C(=O)[C@H]3[C@]3(C(=O)OC)CCCCN23)cc1,3.0,10.2*,6.1,-6.3,-6.3,-4.1
NNC(=O)Cn1nc2n(c1=O)-c1ccccc1SC2,-8.6,1.0,5.4,1.8,x,x
COc1ccc(NS(=O)(=O)c2cccc(C(=O)NNC(=O)CNC(=O)c3ccccc3)c2)cc1,1.0,7.1,-0.9,-1.9,x,x
Cc1nn(-c2ccccc2)c(C)c1NC(=O)COC(=O)Cc1ccccc1F,3.2,-0.5,-0.4,2.8,x,x
OC(CN1CCCCCC1)CN(c1ccccc1)c1ccccc1 (stereo not drawn),-6.5,-3.2,-11.1,-12.8,x,x
O=C(Nc1ncc(C(F)(F)F)cc1Cl)C1COc2ccccc2O1 (stereo not drawn),3.1,0.1,1.3,2.5,x,x
COc1ccc(N2C(=O)C3C(C2=O)C3(c2ccccc2)c2ccccc2)cc1 (stereo not drawn),-0.7,11.7*,-1.2,1.3,-3.3,-5.3
SMILES,PLC-beta3 inh,PLC-gamma1 inh,GC-B act,NPR1 activator,PLCgamma1 ctr,PLCbeta3 conf
Clc1ccccc1OCCN1CCC(Cc2ccccc2)CC1,18.3*,20.3*,-5.2,-7.3,-0.3,-5.0
COc1ccc(NC(=S)Nc2cc(-c3ccccc3)[nH]n2)cc1Cl,12.2*,12.3*,10.8,19.7,-0.6,-2.9
CCC(C)(C)C1CCC2(CC1)NC(=O)N(CC(=O)Nc1nc(-c3ccc(C)cc3)cs1)C2=O (stereo not drawn),-0.4,1.4,4.6,6.7,x,x
CN(C)S(=O)(=O)c1cccc(C(=O)NCCNC(=O)c2cccc(S(=O)(=O)N(C)C)c2)c1,-4.0,2.2,-1.9,-1.3,x,x
CC(=O)c1cc2c(cc1NC(=O)CSc1ccc(S(=O)(=O)N(C)C)cn1)OCO2,-51.4,-37.8,7.2,0.0,x,x
COc1ccc(C(C[N+](=O)[O-])c2c(C)[nH]n(-c3ccccc3)c2=O)cc1 (stereo not drawn),-0.6,10.2*,-0.4,11.4,2.9,5.6
